Data as given in PubChem BioAssay.
Active and inactive are the calls of the source.

Experiments:
[1] = tested on: Human papillomavirus type 1a protein E7 (residues 44-93); assay: HPV1a E7 fragment binders on microarrays, primary screen, biochemical, small-molecule microarray, residues 44-93, 635 nm fluorescence (AID 1108); conditions: small-molecule microarray binding, fluorescence 635 nm; higher = more signal;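 note: E7 fragment applied at 1 µg/mL in TBST for 1 h at 4 C; score combines spot fluorescence with its signal to noise ratio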
[2] = modulators of HCV replicon luciferase signal, primary screen, HCV replication inhibitor project, Huh7 cells, luciferase reporter (AID 1109); conditions: 48 h, higher = more signal;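 note: huh7 hepatoma cells harbouring a luciferase neomycin HCV replicon reporter; luciferase luminescence as measure of HCV replicon replication; test concentration not given here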
[3] = biological target: Left-right determination factor 2 (Homo sapiens) (UniProt O00292); assay: LEFTY2 binders on small-molecule microarrays, primary screen, biochemical, small-molecule microarray, 635 nm fluorescence scan (AID 1110); conditions: LEFTY2 binding, higher = more signal
Left-right determination factor 2 (Homo sapiens), sequence (O00292 whole entry, looked up): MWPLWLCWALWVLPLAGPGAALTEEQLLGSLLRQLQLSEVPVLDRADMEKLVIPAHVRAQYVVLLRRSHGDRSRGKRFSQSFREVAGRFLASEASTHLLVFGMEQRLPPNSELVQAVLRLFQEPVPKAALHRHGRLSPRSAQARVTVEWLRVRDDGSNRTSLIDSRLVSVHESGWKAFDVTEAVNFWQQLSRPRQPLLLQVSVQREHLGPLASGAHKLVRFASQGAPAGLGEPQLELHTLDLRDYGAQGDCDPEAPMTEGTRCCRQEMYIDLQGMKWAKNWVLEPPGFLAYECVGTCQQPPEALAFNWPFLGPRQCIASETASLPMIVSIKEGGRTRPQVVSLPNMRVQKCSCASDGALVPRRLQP

[4] = biological target: Calmodulin-1 (Homo sapiens) (UniProt P0DP23); assay: CALM1 binders on microarrays, EGTA buffer, profiling panel, biochemical, small-molecule microarray, Cy5-labelled CALM1 (AID 1111); conditions: Cy5-CALM1 binding fluorescence, higher = more signal;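 note: labelled calmodulin applied in Tris saline Tween buffer holding calcium plus EGTA and DTT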
[5] = biological target: Calmodulin-1 (Homo sapiens) (UniProt P0DP23); assay: calcium-bound CALM1 binders on microarrays, profiling panel, artefact control for SMM control-protein annotation, biochemical, small-molecule microarray, Cy5-labelled CALM1, plus calcium (AID 1112); conditions: Cy5-CALM1 binding fluorescence, higher = more signal;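 note: score merges spot fluorescence with signal to noise from triplicate slides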
[6] = small-molecule microarray binders of probe aWnt5a, primary screen, biochemical, biotinylated probe, 635/667 nm fluorescence (AID 1113); conditions: higher = more signal;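 note: score merges 667 nm fluorescence intensity with signal-to-noise per printed feature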
[7] = small-molecule microarray binders of probe aShh, primary screen, biochemical, biotinylated probe, 635/667 nm fluorescence (AID 1114); conditions: higher = more signal;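 note: probe is biotin-labelled aShh protein from a stem cell growth factor screen; measures binding of labelled protein to compounds printed on the slide; score merges feature fluorescence at 667 nm with signal-to-noise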
[8] = small-molecule microarray binders of probe aNog, primary screen, biochemical, biotinylated probe, 635/667 nm fluorescence (AID 1115); conditions: higher = more signal;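 note: probe is biotinylated aNog protein used at 0.15 µg/mL for 1 h at 4 C; z-score combines 667 nm fluorescence of each spot with its signal to noise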
[9] = biological target: Torsin-1A-interacting protein 1 (Homo sapiens) (UniProt Q5JTV8); assay: LAP1 binders from COS7 cell lysate, primary screen, small-molecule microarray, 635/667 nm fluorescence (AID 1116); conditions: COS7-hLAP1 lysate binding, 635 nm fluorescence, higher = more signal
Torsin-1A-interacting protein 1 (Homo sapiens), sequence (Q5JTV8 whole entry, looked up): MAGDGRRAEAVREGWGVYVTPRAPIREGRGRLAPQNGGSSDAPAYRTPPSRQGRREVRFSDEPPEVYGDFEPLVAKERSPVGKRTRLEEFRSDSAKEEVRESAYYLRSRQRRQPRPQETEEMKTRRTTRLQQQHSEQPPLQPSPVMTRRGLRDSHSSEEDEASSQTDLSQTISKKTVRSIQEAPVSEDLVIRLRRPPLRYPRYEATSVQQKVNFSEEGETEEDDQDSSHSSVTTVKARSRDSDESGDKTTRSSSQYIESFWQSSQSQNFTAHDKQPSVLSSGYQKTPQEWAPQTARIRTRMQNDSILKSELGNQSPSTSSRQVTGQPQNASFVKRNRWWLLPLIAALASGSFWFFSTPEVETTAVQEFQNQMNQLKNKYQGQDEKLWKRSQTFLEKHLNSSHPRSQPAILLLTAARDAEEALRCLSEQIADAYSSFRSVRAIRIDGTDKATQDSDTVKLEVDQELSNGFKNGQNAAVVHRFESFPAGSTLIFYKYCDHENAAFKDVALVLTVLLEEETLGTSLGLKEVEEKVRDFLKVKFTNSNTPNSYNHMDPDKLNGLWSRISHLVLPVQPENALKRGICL

[10] = biological target: Alpha-bungarotoxin (Bungarus multicinctus) (UniProt P60615); assay: alpha-bungarotoxin binders on microarray, profiling panel, artefact control for SMM control protein annotation, biochemical, small-molecule microarray, Alexa647 label, 635/667 nm fluorescence (AID 1117); conditions: alpha-BTX-A647 binding fluorescence, higher = more signal
Alpha-bungarotoxin (Bungarus multicinctus), sequence (P60615 whole entry, looked up): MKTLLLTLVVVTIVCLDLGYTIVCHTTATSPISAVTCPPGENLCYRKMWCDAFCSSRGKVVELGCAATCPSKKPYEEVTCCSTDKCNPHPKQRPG

[11] = biological target: Albumin (Bos taurus) (UniProt P02769); assay: bovine serum albumin binders on microarray, profiling panel, artefact control for SMM control protein annotation, biochemical, small-molecule microarray, Alexa647 label, 635/667 nm fluorescence (AID 1118); conditions: BSA-A647 binding, fluorescence 635 nm, higher = more signal;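 note: score merges 667 nm emission intensity and signal-to-noise per printed compound spot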
Albumin (Bos taurus), sequence (P02769 whole entry, looked up): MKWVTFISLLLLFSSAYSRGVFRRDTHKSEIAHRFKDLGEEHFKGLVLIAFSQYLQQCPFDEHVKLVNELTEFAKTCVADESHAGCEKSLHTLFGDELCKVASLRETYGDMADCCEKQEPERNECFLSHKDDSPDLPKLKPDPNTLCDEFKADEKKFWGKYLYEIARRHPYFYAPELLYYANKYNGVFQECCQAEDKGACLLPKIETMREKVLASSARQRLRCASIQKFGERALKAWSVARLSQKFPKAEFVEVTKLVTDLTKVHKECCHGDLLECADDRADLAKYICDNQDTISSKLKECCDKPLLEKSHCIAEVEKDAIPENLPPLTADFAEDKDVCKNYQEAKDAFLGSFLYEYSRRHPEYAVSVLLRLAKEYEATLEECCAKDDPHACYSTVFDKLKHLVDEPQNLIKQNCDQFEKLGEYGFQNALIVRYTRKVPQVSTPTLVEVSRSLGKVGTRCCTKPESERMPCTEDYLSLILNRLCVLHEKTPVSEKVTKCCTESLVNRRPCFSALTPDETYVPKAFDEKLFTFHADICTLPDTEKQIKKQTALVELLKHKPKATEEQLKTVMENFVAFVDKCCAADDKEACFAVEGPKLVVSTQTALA

[12] = small-molecule microarray binders of probe aXIP, primary screen, biochemical, NeuroSMM set, 635/667 nm fluorescence (AID 1119); conditions: higher = more signal, called active from +8 up or from −8 down;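 note: probe is the protein aXip251-270 applied at 1 µg/mL to compound-printed slides; binding of probe to printed compounds measured as 667 nm fluorescence plus signal to noise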
[13] = small-molecule binders of probe aNOTCH3, primary screen, biochemical, small-molecule microarray, 635/667 nm fluorescence (AID 1120); conditions: higher = more signal;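 note: probe is a biotin-tagged antibody raised against NOTCH3 rather than NOTCH3 protein; score merges spot fluorescence near 667 nm with spot signal to noise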
[14] = small-molecule binders of probe aNOTCH2, primary screen, biochemical, small-molecule microarray, 635/667 nm fluorescence (AID 1121); conditions: higher = more signal;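 note: score merges feature fluorescence read at 667 nm with its signal to noise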
[15] = biological target: Carbonic anhydrase 2 (Homo sapiens) (UniProt P00918); assay: CAII small-molecule binders, profiling panel, biochemical, small-molecule microarray, Alexa647-labelled CAII (AID 1122); conditions: CAII-A647 binding fluorescence, higher = more signal
[16] = COS7 lysate on small-molecule microarray, probe aHis, 635 nm (AID 1123); conditions: COS7 cell lysate, fluorescence, higher = more signal;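 note: z-score combines 667nm fluorescence intensity with signal-to-noise per printed compound spot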
[17] = compound binding in COS7 lysate, probe aLAP1, primary screen, cell lysate, small-molecule microarray (AID 1124); conditions: probe aLAP1, fluorescence, higher = more signal;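 note: lysate comes from COS7 cells expressing LAP1 and is applied at 0.3 µg/mL; score merges spot fluorescence near 667 nm with signal-to-noise over triplicate slides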
[18] = tested on: Sam68 (KHDRBS1); assay: Sam68 small-molecule binders, primary screen, biochemical, small-molecule microarray, 635 nm fluorescence (AID 1125); conditions: small-molecule microarray binding, higher = more signal;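 note: score merges 667 nm channel intensity with signal to noise over triplicate slides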
[19] = tested on: Chordin-like protein 2 (CHRDL2); assay: CHRDL2 small-molecule binders, primary screen, biochemical, small-molecule microarray, 635 nm fluorescence (AID 1126); conditions: small-molecule microarray binding, fluorescence 635 nm; higher = more signal;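 note: printed compound slides probed with Chrdl2 protein at 4 µg/mL for 1 h at 4 C; score merges 667 nm emission intensity with signal to noise over three replicate slides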
[20] = biological target: Concanavalin-A (Canavalia ensiformis) (UniProt P02866); assay: ConA small-molecule binders, primary screen, artefact control for SMM control protein annotation, biochemical, small-molecule microarray, Alexa647 label, 635 nm (AID 1127); conditions: ConA-A647 binding fluorescence, higher = more signal;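 note: z combines 667 nm emission intensity with signal-to-noise across three replicate slides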
Concanavalin-A (Canavalia ensiformis), sequence (P02866 whole entry, looked up): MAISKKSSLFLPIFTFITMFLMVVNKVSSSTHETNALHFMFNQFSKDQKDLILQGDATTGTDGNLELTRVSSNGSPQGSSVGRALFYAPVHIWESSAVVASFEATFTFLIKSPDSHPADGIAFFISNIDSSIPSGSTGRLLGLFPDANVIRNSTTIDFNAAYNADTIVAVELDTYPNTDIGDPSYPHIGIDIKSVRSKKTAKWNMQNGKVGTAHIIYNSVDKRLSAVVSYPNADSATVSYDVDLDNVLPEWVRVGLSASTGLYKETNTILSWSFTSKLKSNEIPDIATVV

What does the source list for `COC(=O)[C@@]1(Cc2ccc(OC)cc2)[C@H]2c3cc(C(=O)N(C)C)n(Cc4ccc(C)c(F)c4F)c3C[C@H]2CN1C(=O)c1ccccc1`?
composite z-score [1]: 0.723; z-score [2]: -1.35; composite z-score [3]: -0.841; composite z-score [4]: 1.52; composite z-score [5]: 1.21; composite z-score [6]: 0.148; composite z-score [7]: 0.575; composite z-score [8]: 1.09; composite z-score [9]: 0.232; composite z-score [10]: 0.644; composite z-score [11]: 0.856; composite Z-score [12]: 0.0888 (inactive); composite z-score [13]: 0.0159; composite z-score [14]: -0.108; composite z-score [15]: 0.535; composite z-score [16]: 1.41; composite z-score [17]: 0.0293; composite z-score [18]: 0.138; composite z-score [19]: -1.22; composite z-score [20]: 0.782

Which results are given for `CC(C)CN1C(=O)[C@@]2(Cc3ccccc31)c1ccccc1C(=O)N(C1CCCCC1)[C@H]2c1ccc(CO)cc1`?
composite z-score [1]: -0.973; z-score [2]: -0.192; composite z-score [3]: -0.841; composite z-score [4]: -0.0258; composite z-score [5]: 0.644; composite z-score [6]: -0.0944; composite z-score [7]: -0.0626; composite z-score [8]: 0.697; composite z-score [9]: -0.256; composite z-score [10]: -1.06; composite z-score [11]: -0.436; composite Z-score [12]: 0.439 (inactive); composite z-score [13]: -0.0647; composite z-score [14]: -0.0433; composite z-score [15]: 0.781; composite z-score [16]: 0.878; composite z-score [17]: 1.23; composite z-score [18]: -0.18; composite z-score [19]: -1.43; composite z-score [20]: -1.42

With `COCCOC(=O)N1C(=O)[C@@]2(c3cc(C#CCCO)ccc31)[C@H](c1ccc(O)cc1)N1[C@H](c3ccccc3)[C@H](c3ccccc3)OC(=O)[C@H]1[C@@H]2C(=O)Nc1nc2ccccc2s1` as the molecule, how does the composite z-score [1] read?
The composite z-score was 1.37.

What about the z-score [2] of the same molecule?
Its z-score is 0.688.

And the composite z-score [3]?
The composite z-score was 0.704.

What about the composite z-score [4] of the same molecule?
The composite z-score was 0.207.

What about the composite z-score [5] of the same molecule?
The composite z-score was -0.567.

And the composite z-score [6]?
Its composite z-score is -0.0256.

And the composite z-score [7]?
The composite z-score was -0.167.

What about the composite z-score [8] of the same molecule?
Its composite z-score is -0.223.

And the composite z-score [9]?
Its composite z-score is 0.234.

And the composite z-score [10]?
The composite z-score was 1.46.

What about the composite z-score [11] of the same molecule?
The composite z-score was 0.0742.

And the composite Z-score [12]?
The composite Z-score was -0.0844 (inactive).

What about the composite z-score [13] of the same molecule?
Its composite z-score is 0.272.

And the composite z-score [14]?
The composite z-score was -0.0649.

What about the composite z-score [15] of the same molecule?
Its composite z-score is 0.16.

What about the composite z-score [16] of the same molecule?
The composite z-score was 0.372.

What about the composite z-score [17] of the same molecule?
Its composite z-score is 0.403.

And the composite z-score [18]?
Its composite z-score is 1.29.

And the composite z-score [19]?
The composite z-score was 0.633.

What about the composite z-score [20] of the same molecule?
Its composite z-score is 1.17.

For `CO[C@]12C=C(Br)[C@@H](C[C@@H]1c1ccccc1)[C@@]1(CO1)C2=O`, which composite z-score [1] is on record?
The composite z-score was -0.468.

What about the z-score [2] of the same molecule?
The z-score was -2.97.

What about the composite z-score [3] of the same molecule?
Its composite z-score is 0.36.

And the composite z-score [4]?
The composite z-score was -0.264.

And the composite z-score [5]?
Its composite z-score is -0.533.

And the composite z-score [6]?
Its composite z-score is -0.0125.

What about the composite z-score [7] of the same molecule?
The composite z-score was -0.0146.

And the composite z-score [8]?
Its composite z-score is 0.0256.

And the composite z-score [9]?
Its composite z-score is -0.161.

What about the composite z-score [10] of the same molecule?
Its composite z-score is -0.3.

And the composite z-score [11]?
Its composite z-score is 0.139.

And the composite Z-score [12]?
The composite Z-score was -0.0467 (inactive).

What about the composite z-score [13] of the same molecule?
The composite z-score was 0.0773.

And the composite z-score [14]?
The composite z-score was -0.11.

And the composite z-score [15]?
The composite z-score was 0.143.

And the composite z-score [16]?
The composite z-score was -0.245.

What about the composite z-score [17] of the same molecule?
Its composite z-score is -0.0571.

And the composite z-score [18]?
The composite z-score was 0.0999.

What about the composite z-score [19] of the same molecule?
The composite z-score was 0.77.

And the composite z-score [20]?
The composite z-score was 0.0193.

With `CCOC(=O)C1=CC[C@@H](c2ccc(-c3ccc(OCc4ccccc4)cc3)c(OC)c2)N(S(=O)(=O)c2ccc(C)cc2)[C@H]1c1ccccc1` as the molecule, how does the composite z-score [1] read?
Its composite z-score is 1.39.

What about the z-score [2] of the same molecule?
The z-score was -1.76.

What about the composite z-score [3] of the same molecule?
Its composite z-score is 0.4.

And the composite z-score [4]?
The composite z-score was 1.64.

What about the composite z-score [5] of the same molecule?
The composite z-score was 0.126.

And the composite z-score [6]?
Its composite z-score is 0.0279.

And the composite z-score [7]?
Its composite z-score is -0.0171.

What about the composite z-score [8] of the same molecule?
The composite z-score was -0.226.

What about the composite z-score [9] of the same molecule?
The composite z-score was 0.373.

What about the composite z-score [10] of the same molecule?
Its composite z-score is 1.27.

And the composite z-score [11]?
The composite z-score was 0.713.

What about the composite Z-score [12] of the same molecule?
The composite Z-score was 1.53 (inactive).

And the composite z-score [13]?
Its composite z-score is 0.349.

And the composite z-score [14]?
The composite z-score was -0.146.

What about the composite z-score [15] of the same molecule?
Its composite z-score is 0.469.

What about the composite z-score [16] of the same molecule?
The composite z-score was 1.64.

What about the composite z-score [17] of the same molecule?
Its composite z-score is 0.87.

What about the composite z-score [18] of the same molecule?
The composite z-score was 1.24.

And the composite z-score [19]?
The composite z-score was 0.0693.

And the composite z-score [20]?
The composite z-score was 1.13.

Which results are given for `CC1CC/C=C\[C@H]2OC34C=CCN(Cn5nnc6ccccc65)C(=O)[C@H]3N(C(C)CO)C(=O)[C@@H]4C2C(=O)O1` (stereo not given in full)?
composite z-score [1]: -0.132; z-score [2]: -0.276; composite z-score [3]: -0.371; composite z-score [4]: -0.45; composite z-score [5]: -0.223; composite z-score [6]: -0.184; composite z-score [7]: -0.123; composite z-score [8]: 0.34; composite z-score [9]: 0.413; composite z-score [10]: -0.465; composite z-score [11]: -0.178; composite Z-score [12]: -0.105 (inactive); composite z-score [13]: -0.1; composite z-score [14]: -0.189; composite z-score [15]: 0.797; composite z-score [16]: -0.0502; composite z-score [17]: 0.0114; composite z-score [18]: -0.579; composite z-score [19]: -0.764; composite z-score [20]: -0.309
